High-throughput results as filed in PubChem BioAssay.
Sampled rows, rich in hits. Any-hit rate of the full collection: about 15%.
ELG1 repair inh: qHTS screen for small molecules that inhibit ELG1-dependent DNA repair in human embryonic kidney (HEK293T) cells expressing luciferase-tagged ELG1; HEK293T ELG1-luciferase reporter, luminescence, 16 h; DNA damage induced by 5-fluorouridine; Potency, µM (highest dose often 46.1 µM), without a hit: at the top dose activity change, negative = inhibition, actives largely listed as inhibitors; 330,000 compounds, 2.3% hits; AID 504467, 2011; also: nearly all actives have a fitted effect of over 55% in size
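Quantitative HTS, concentration-response format. 2,000 cells/well co-treated with 5-fluorouridine and compound, 16 hr in 5% CO2 at 37 °C; ONE-Glo luminescence read after 30 min.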
RORgamma inh: qHTS for inhibitors of ROR gamma transcriptional activity; AID 2551, 2010; Drosophila S2 Gal4-RORgamma UAS-luciferase reporter, 20 h; 310,000 compounds, 5.4% hits; Potency, µM (series often up to 53.6 µM), without a hit: at the highest dose activity change, negative = inhibition, most hits filed as inhibitors; Nuclear receptor ROR-gamma (Mus musculus), P51450; also: nearly all actives have a fitted effect of over 60% in size
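Read-out: Photinus luciferase luminescence; inhibitors lower reporter signal. Insect Schneider cells with Gal4-ROR gamma fusion under metallothionein promoter, UAS reporter; 700 uM final copper sulfate induction, 20 hr, ambient temperature.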
TDP1 cell CPT: qHTS for Inhibitors of human tyrosyl-DNA phosphodiesterase 1 (TDP1): qHTS in cells in presence of CPT; Potency, µM (top dose mostly 46.2 µM), for the others: at the highest dose activity change, negative = growth inhibition, actives largely listed as inhibitors; chicken DT40 Tdp1-/-;hTDP1 cells + 20 nM CPT, ATP luminescence, 48 h; 420,000 compounds, 12% hits; also: nearly all actives have a fitted effect of over 55% in size
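Cell growth measured by CellTiter-Glo luminescence after a minimum 48 h, 37 C compound exposure with 20 nM CPT in Tdp1-knockout DT40 cells stably expressing hTDP1, seeded 400/well; qHTS titration format.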
TDP1 cell noCPT: qHTS for Inhibitors of human tyrosyl-DNA phosphodiesterase 1 (TDP1): qHTS in cells in absence of CPT; DT40 Tdp1-/- hTDP1 cells, no CPT, ATP luminescence, 48 h; Potency, µM (titrated, usually from 46.2 µM), for inactives: at the highest dose activity change, negative = growth inhibition, usual class: inhibitors; 420,000 compounds, 15% hits; also: nearly all actives have a fitted effect of over 55% in size
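Growth kinetics read by CellTiter-Glo luminescence after ≥48 hr at 37 °C. Cells: DT40 Tdp1-/- stably carrying human TDP1, 400 per well, compound exposure in the absence of CPT (DMSO vehicle).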
12-LOX inh: Primary qHTS assay for inhibitors of human arachidonate 12S-lipoxygenase (ALOX12): Round 2. Polyunsaturated fatty acid lipoxygenase ALOX12 (Homo sapiens), P18054. purified 12hLO, xylenol orange hydroperoxide absorbance. Potency, µM (top dose mostly 108 µM), without a hit: at the top dose activity change, negative = inhibition, usual class: inhibitors. 580,000 compounds, 1.1% hits. AID 1671190, 2021
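Hydroperoxide product was detected by ferrous iron/xylenol orange as the 573 to 405 nm absorbance ratio. Arachidonic acid at 40 uM (final) was turned over for 30 min at room temperature by 150 nM human 12hLO, pH 7.0 Hepes buffer, after 15 min compound preincubation.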
VP16 counter: VP16 counterscreen qHTS for inhibitors of ROR gamma transcriptional activity | Drosophila S2 Gal4-VP16 UAS-luciferase, luminescence, 20 h | Potency, µM (top dose mostly 53.6 µM), without a hit: at the top dose activity, negative = inhibition, usual class: inhibitors | 310,000 compounds, 3.5% hits | AID 2546, 2010;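 also: Gal4-VP16 expression switched on by copper sulfate through the metallothionein promoter; nearly all actives have a fitted effect of over 50% in size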
Starred values were filed as active, the others as inactive; u = inconclusive; x = not tested or not shown; [ ] = another dose, or the depositor's remark. Calls follow the shape of the dose curve; as a rule, active = well fitted curve in the direction sought with a large enough effect; inconclusive = small, poorly fitted or top-dose-only effect, or another doubt; inactive = no such curve, though single readings can be large; an effect the other way counts as inactive or inconclusive. % is scaled to controls: 0 for no effect and ±100 for the full control effect; potency is read from the fitted curve at half-maximal effect.

SMILES | ELG1 repair inh | RORgamma inh | TDP1 cell CPT | TDP1 cell noCPT | 12-LOX inh | VP16 counter
CN(C)c1nc2c(c(N3C[C@H]4CNC[C@@]4(C(=O)O)C3)n1)CCCC2 | x | x | x | x | 12% | x
Cc1[nH]c2ccc(C34CC5CC(CC(C5)C3)C4)cc2c1CCN | x | x | x | x | 32µM* | x
COCCN1CCC(N2CCN(C(=O)Cc3ccc(Cl)cc3)CC2)C1=O (stereo unspecified) | x | x | x | x | 22% | x
CCCCNC(=S)N(CCN(CC)CC)Cc1cc2cc3c(cc2[nH]c1=O)OCO3 | -2% | 7% | u | 15µM* | 14% | 3%
COC(=O)C1=C(c2cccc(C#N)c2)C[C@@H]2CC[C@H]1N2C(=O)NCc1cccc2ccccc12 | -20% | x | u | -29% | -18% | x
CCc1ccc(NC(=O)CN2C(=O)C3(SCC(=O)N3c3ccc(F)c(F)c3)c3ccccc32)cc1 (stereo unspecified) | x | x | 18µM* | u | -11% | x
OC1(c2ccccc2)CCNC2CCCCC21 (stereo unspecified) | 22% | -29% | 18µM* | u | -26% | 13%
CN(C)c1ccc(CN2CCc3nc(N4CCN(c5ccccn5)CC4)ncc3C2)cc1 | x | x | 21µM* | 21µM* | u | x
CCCCn1c(N)c(C(=O)NCCN2CCOCC2)c2nc3ccccc3nc21 | 5.8µM* | -12% | 15µM* | 23µM* | -19% | 3%
CCCS(=O)(=O)N1[C@H]2CC[C@@H]1c1cnc(-c3ccc(F)cc3)nc1C2 | x | x | x | x | 14% | x
Oc1ccccc1/C=N/[n+]1ccccc1 | 0% | -11% | 21µM* | 18µM* | 12% | 2%
COCCNC(=O)c1c(NC(=O)c2ccco2)n(Cc2ccccc2)c2nc3ccccc3nc12 | u | -24% | u | 21µM* | u | -1%
O=[N+]([O-])c1c(Cl)cccc1-c1c[nH]cc1Cl | x | u | 21µM* | 15µM* | u | u
O=C(Nc1ccccc1)N(Cc1ccc2c(c1)OCO2)C1CCN(Cc2ccccc2)CC1 | x | x | u | 15µM* | u | x
Cc1ccc2c(Cl)cc(Cl)c(OCC(=O)N(C(C)C)C(C)C)c2n1 | 26µM* | 6.3µM* | 16µM* | 18µM* | -5% | 1%
